# Compound activity as filed in PubChem BioAssay.
# VDR inhibitor: inhibitors of human vitamin D receptor; Potency, µM, inactives show max response, negative = inhibition, actives largely listed as inhibitors; 0.93% of 400,000 active; VDR-SRC2-3 peptide fluorescence polarization, 2 h; AID 504847; further: potency means the concentration at half of the fitted maximal effect; on the % scale 0 is the no-effect control and ±100 the full control effect
#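 Fluorescence polarization assay measuring small-molecule disruption of VDR binding to the coregulator peptide SRC2-3. Compounds were pin-transferred (23 nl) into the reagent mix and incubated 2 h at room temperature before reading.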
# PLK1 PBD block: blocks phosphopeptide binding to human PLK1 polo-box domain; P53350; Plk1 PBD binding of FITC phosphopeptide, fluorescence polarization; Potency, µM, for inactives: max response, negative = inhibition, most hits filed as inhibitors; 2.8% of 360,000 active; further: potency means the concentration at half of the fitted maximal effect; series mostly up to about 57 µM; on the % scale 0 is the no-effect control and ±100 the full control effect; nearly all actives have a fitted effect of over 65% in size
# Target sequence (P53350 whole entry, looked up, the tested form may be a part): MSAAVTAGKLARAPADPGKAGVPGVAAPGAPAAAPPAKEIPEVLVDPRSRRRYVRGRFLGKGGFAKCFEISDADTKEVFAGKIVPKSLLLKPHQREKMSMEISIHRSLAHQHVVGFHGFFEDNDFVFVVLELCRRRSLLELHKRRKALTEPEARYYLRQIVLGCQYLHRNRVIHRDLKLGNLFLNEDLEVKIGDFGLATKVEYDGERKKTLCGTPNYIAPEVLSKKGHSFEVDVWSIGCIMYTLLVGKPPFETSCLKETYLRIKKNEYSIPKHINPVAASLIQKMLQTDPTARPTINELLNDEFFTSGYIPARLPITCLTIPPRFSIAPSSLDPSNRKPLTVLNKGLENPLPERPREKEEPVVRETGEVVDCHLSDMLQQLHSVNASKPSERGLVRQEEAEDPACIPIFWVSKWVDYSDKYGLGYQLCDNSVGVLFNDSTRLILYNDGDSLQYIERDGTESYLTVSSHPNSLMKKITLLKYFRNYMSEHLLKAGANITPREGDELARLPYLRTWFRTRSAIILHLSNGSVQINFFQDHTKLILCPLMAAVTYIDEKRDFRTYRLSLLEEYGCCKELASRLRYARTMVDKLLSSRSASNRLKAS
# Vif-APOBEC3G blk: Vif-A3G binding inhibition; Potency, µM (series often up to 46.1 µM), without a hit: top-dose activity, negative = active, usual class: inhibitors; Q9HC16; 0.076% of 410,000 active; HeLa A3G-eYFP + Vif (tagged APOBEC3G with the HIV-1 protein that degrades it), YFP fluorescence, overnight; further: potency means the concentration at half of the fitted maximal effect; on the % scale 0 is the no-effect control and ±100 the full control effect; nearly all actives have a fitted effect of over 60% in size
#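 HeLa cells stably expressing Vif and C-terminally eYFP-tagged A3G, seeded overnight at 37 deg C, then exposed to compound by pintool overnight at 37 deg C. Rise in yellow fluorescence (Ex 488/Em 500-530, Acumen) marks blocked Vif-driven A3G degradation.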
# TSHR antag: antagonists of human thyroid stimulating hormone receptor; P16473; TSHR-expressing cells, TSH-stimulated cAMP HTRF, 2 h; active compounds read low; activity change, negative = inhibition, % at 11.5 µM; 0.2% of 330,000 active;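 active means activity change below a set negative limit, meaning inhibition stronger than a set level, cut at about -70% in these data; inconclusive means activity change between two set negative limits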; further: on the % scale 0 is the no-effect control and ±100 the full control effect
#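 Competitive HTRF cAMP read-out (cryptate anti-cAMP antibody, cAMP-d2; 30 min, room temperature) in freshly harvested TSHR cells. Compounds added before TSH at EC80 (4nM final), followed by 2 hours' incubation at 37 deg C.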
# Vif-APOBEC3F blk: inhibitors of Vif-A3F interaction; HeLa A3F-eYFP + Vif (tagged APOBEC3F with the HIV-1 protein that degrades it), YFP fluorescence increase; Potency, µM (titrated, usually from 46.1 µM), for inactives: top-dose activity, negative = active; 0.2% of 390,000 active; AID 602313; further: potency means the concentration at half of the fitted maximal effect; % of control where 0% means no effect; nearly all actives have a fitted effect of over 65% in size
#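 Fluorescence increase (Ex 488/Em 500-530) after overnight compound treatment at 37 deg C flags inhibition of Vif-driven A3F-eYFP loss in stable HeLa A3F-eYFP/Vif cells seeded overnight beforehand.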
# TbPYK inh: Trypanosoma brucei pyruvate kinase inhibition, cherry-pick confirmation | shares compounds with PLK1 PBD block | recombinant TbPYK, Kinase-Glo ATP luminescence | Potency, µM (top dose mostly 76.9 µM), for inactives: top-dose activity change, negative = inhibition, most hits filed as inhibitors | 67% of 890 active; further: potency means the concentration at half of the fitted maximal effect; on the % scale 0 is the no-effect control and ±100 the full control effect; nearly all actives have a fitted effect of over 70% in size
# TbPYK ADP-Glo: inhibits T. brucei pyruvate kinase in orthogonal ADP-Glo assay; shares compounds with PLK1 PBD block; recombinant TbPYK, ADP-Glo luminescence, 60 min; Potency, µM (highest dose often 76.9 µM), inactives show at the highest dose activity change, negative = inhibition, most hits filed as inhibitors; 62% of 890 active; AID 720584; further: potency means the concentration at half of the fitted maximal effect; on the % scale 0 is the no-effect control and ±100 the full control effect; nearly all actives have a fitted effect of over 75% in size
# Starred values were filed as active, the others as inactive; ? = inconclusive; . = no result given. Rows were chosen to be rich in hits. Some 3.1% of all compounds tested hit in one or more screens of this group. Unless noted, the call rests on the fitted dose curve; in most records, active means well fitted curve in the direction sought with a large enough effect; inconclusive means small, poorly fitted or top-dose-only effect, or another doubt; inactive means no such curve, though single readings can be large; an effect the other way counts as inactive or inconclusive.
SMILES,VDR inhibitor,PLK1 PBD block,Vif-APOBEC3G blk,TSHR antag,Vif-APOBEC3F blk,TbPYK inh,TbPYK ADP-Glo
COc1cc(/C=N/N=C2/NC(=O)C(CC(=O)O)S2)ccc1OCc1ccc(Cl)cc1 (stereo not given),-26%,-23%,1%,4,5%,16µM*,35µM*
Cc1ccc(S(=O)(=O)n2c([N+](=O)[O-])cnc2C)c(C)c1C,45µM*,21µM*,2%,12,1%,4%,-4%
Cc1ccc(NC(=O)c2cnn3c2NC(=C2CC2)C=C3C(F)F)cc1,.,.,-4%,.,.,.,.
O=C(N/N=C/c1ccc(N2CCOCC2)o1)c1cccc(C(F)(F)F)c1,25µM*,-8%,-3%,-1,-4%,?,35µM*
CSc1cnn(Cc2ccccc2)c(=O)c1SCc1ccccc1,?,?,-5%,-41,-20%,14µM*,22µM*
Oc1[nH]c2ccc(Br)cc2c1N=NC(=S)N1CCOCC1,-8%,-18%,?,-4,-20%,0.32µM*,0.45µM*
COC(=O)c1cc2occc2n1Cc1nc(-c2ccccc2)oc1C,-4%,.,4%,.,4%,.,.
COc1cccc(/C=C/c2cnc3ccccc3n2)c1OC,.,.,-1%,.,.,.,.
CCOCCCNC1=C(Cl)C(=O)c2ccccc2C1=O,?,21µM*,-22%,11,-4%,?,?
Cc1ccccc1NC(=O)c1sc2nc(N3CCOCC3)c3c(c2c1N)CCCC3,7%,?,-4%,-4,2%,?,4µM*
Cc1ccc(S(=O)c2ccc([N+](=O)[O-])c3nonc23)cc1 (stereo not given),.,1.5µM*,?,.,22µM*,-96%,11µM*
CC(=O)N(C)c1ccc(/C=C2\C=Cc3ccccc32)cc1,.,.,-3%,.,.,.,.
CC(=O)n1c2ccccc2c2nc3ccccc3nc21,-13%,-3%,-41%,18,?,.,.
COc1ccc(S(=O)(=O)N(C(C)=O)c2ccc3oc(=O)sc3c2)cc1,79µM*,-27%,2%,-18,1%,?,16µM*
COc1cccc(C(=O)Nc2cc(C(=O)NCCc3ccccc3)ccc2Cl)c1,12%,-6%,-3%,-4,-14%,.,.
Oc1ccc(C23CC4CC(CC(C4)C2)C3)cc1O,10%,-17%,-4%,-2,-9%,20µM*,20µM*
O=C(Cc1ccccc1)Nc1sc2c(c1C(=O)Nc1ccccc1)CCCCC2,?,.,0%,.,-5%,.,.
COc1ccc(OC)c(NC(=O)c2ccccc2N(Cc2ccccc2)S(C)(=O)=O)c1,-3%,-9%,1%,2,5%,8.9µM*,14µM*
CN(C)c1ccc(C(c2ccc(N(C)C)cc2)C(O)c2ccccc2)cc1 (stereo not given),22%,2%,-1%,.,3%,2.8µM*,?
CCN1CCN(CC(O)COCCOc2ccc(Br)cc2)CC1 (stereo not given),-23%,4%,-6%,8,8%,.,.
CCOC(=O)c1ccc(NC(=S)Nc2cccc(N)n2)cc1,3%,-17%,4%,-4,-33%,.,.
CC1(C)OC(=O)C(=Cc2ccc(-c3ccc(S(N)(=O)=O)cc3)o2)C(=O)O1,79µM*,1.3µM*,-20%,-1,0%,13µM*,16µM*
Cc1ccc(N2C(=O)C(CC(=O)Nc3cccc(F)c3)N(CCc3ccccc3F)C2=O)cc1 (stereo not given),-17%,.,1%,.,0%,.,.
CCOC(=O)CN=C1CC(C)(C)CC2=C1Sc1ncnc(N(C)C)c1N2,-13%,-20%,2%,-1,1%,20µM*,14µM*
